Here are results for 20 compounds from PubChem BioAssay (NCI).

Compounds without any hit were thinned out: in the full panel of roughly 79,000, 15% have a hit. Unmarked numbers belong to inactive results. The source made the active and inactive calls. No stated cut-off is given here; in the data, active means growth inhibition above about 70%; inactive means the rest.

The nature of experiment [1]: NCI Yeast Anticancer Drug Screen. Data for the rad50 strain (AID 155).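 Further: 0% = growth of vehicle-only cultures of the same strain.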 The following applies: S. cerevisiae rad50 strain growth inhibition; at 50.0 µM; active compounds read high. In short, it runs like this:
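Yeast carrying a defined DNA repair defect were exposed to test compounds, and growth was compared with vehicle-treated controls to give percent inhibition.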

Experiment [2] can be described thus: NCI Yeast Anticancer Drug Screen. Data for the mec2-1 strain (AID 157). The following applies: S. cerevisiae mec2-1 strain, at 50.0 µM, active compounds read high. In short, it runs like this:
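Yeast mec2-1 mutant treated with compound. Readout: growth inhibition vs vehicle controls.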

Experiment [3] in a line: NCI Yeast Anticancer Drug Screen. Data for the sgs1 mgt1 strain (AID 161).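 Further: 0% = growth of cultures given vehicle only.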 The following applies: S. cerevisiae sgs1 mgt1 strain, at 50.0 µM, active compounds read high. In a few lines: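 Inhibition of yeast growth, normalised to vehicle-treated controls, is reported for a strain bearing genetic alterations in DNA damage repair.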
Experiment [4] can be described thus: NCI Yeast Anticancer Drug Screen. Data for the cln2 rad14 strain (AID 165).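 Further: 0% = growth equal to vehicle treated cultures.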 The following applies: S. cerevisiae cln2 rad14 strain, at 50.0 µM, active compounds read high. In a few lines:
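cln2 rad14 yeast strain; compound exposure; growth inhibition read vs vehicle controls.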

A short description of experiment [5]: NCI Yeast Anticancer Drug Screen. Data for the bub3 strain (AID 167). The following applies: S. cerevisiae bub3 mutant strain, at 50.0 µM, active compounds read high. In a few lines: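 Compounds were applied to a genetically altered yeast strain carrying a cell-cycle control defect. Growth inhibition was scored against vehicle-treated controls.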
The nature of experiment [6]: NCI Yeast Anticancer Drug Screen. Data for the mlh1 rad18 strain (AID 175). The following applies: S. cerevisiae mlh1 rad18 strain growth inhibition; at 50.0 µM; active compounds read high. In a few lines: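 Yeast w/ defined DNA-repair lesions; compound exposure; growth vs vehicle controls → % inhibition.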

Regarding `C[N+](C)(C)CCOC(=O)c1ccccc1CCl`, the growth inhibition was 19.8% in experiment [1]; 8.35% in experiment [2]; 31.6% in experiment [3]; 50.1% in experiment [4]; 97.3% (active) in experiment [5]; -17.1% in experiment [6].
On to `CCCCC(=O)CCCC`, for which the growth inhibition is 3.55% in experiment [1]; -14% in experiment [2]; -5.1% in experiment [3]; -3.3% in experiment [4]; -4.95% in experiment [5]; 4.35% in experiment [6].
As to `NC(=O)CC(N)C(=O)NC(Cc1ccccc1)C(=O)NC(Cc1ccccc1)NC(=O)C(Cc1c[nH]c2ccccc12)C(=O)O` (stereo not given), the growth inhibition is -18.6% in experiment [1]; 8.05% in experiment [2]; -11.1% in experiment [3]; -13.2% in experiment [4]; 1.85% in experiment [5]; 1.95% in experiment [6].
On to `CC1=CCS(=O)(=O)C1`, for which the growth inhibition in experiment [1] was 22.4%; in experiment [2] it was 1.55%; in experiment [3], 12.2%; in experiment [4] it was 10.3%; in experiment [5] it was -4.1%; in experiment [6], 29%.
Consider `O=C1CCCC1CC(CN1CCOCC1)Sc1nnnn1-c1ccccc1` (stereo not given), for which the growth inhibition in experiment [1] is 6.55%; in experiment [2] it was -3.5%; in experiment [3], 17.1%; in experiment [4], -16.6%; in experiment [5] it was 25.2%; in experiment [6], -45.8%.
Regarding `COC(=O)CCc1ccc(C2CO2)cc1` (stereo not given), the growth inhibition in experiment [1] is -1.4%; in experiment [2], 6.15%; in experiment [3] it was -9.5%; in experiment [4], -0.2%; in experiment [5], -11.2%; in experiment [6] it was 10.3%.
Take `CN1C2CCC1CC(OC(c1ccccc1)c1ccccc1)C2` (stereo not given): the growth inhibition in experiment [1] is 11.1%; in experiment [2] it was 4.05%; in experiment [3], -15.4%; in experiment [4], 0.25%; in experiment [5], 2.7%; in experiment [6] it was 5.1%.
For `CNC1C(O)C(OC2C(N)CC(N)C(OC3OC(CN)=CCC3N)C2O)OCC1(C)O` (stereo not given), the growth inhibition in experiment [1] was -17.3%; in experiment [2], -43.3%; in experiment [3] it was -34.1%; in experiment [4], -15.6%; in experiment [5], -25.8%; in experiment [6], -5.15%.
For `Cc1cccc(-c2cccc(C)c2C)c1C`, the growth inhibition was -6.5% in experiment [1]; 4.75% in experiment [2]; -1.35% in experiment [3]; 11.7% in experiment [4]; 4.2% in experiment [5]; 16.1% in experiment [6].
As for `C/C(=N\NC(=S)N1CCCCCC1)c1nccs1`, the growth inhibition in experiment [1] is 3.95%; in experiment [2] it was 0.25%; in experiment [3], -1.5%; in experiment [4] it was -18%; in experiment [5] it was -6.9%; in experiment [6], 2.15%.
In the case of `CC1Oc2ccc3ccccc3c2C(C)N1C` (stereo not given), the growth inhibition in experiment [1] was -0.55%; in experiment [2] it was 1.9%; in experiment [3] it was -6.45%; in experiment [4], -4.85%; in experiment [5] it was 1.3%; in experiment [6] it was 16.9%.
Regarding `COc1ccc(OC)c(NC(=O)c2ccccc2Cl)c1`, the growth inhibition in experiment [1] was -4.85%; in experiment [2], -1.95%; in experiment [3] it was 16.7%; in experiment [4], -13%; in experiment [5] it was 48.2%; in experiment [6], -16.8%.
As to `Nc1cccc(CC(N)C(=O)O)c1` (stereo not given), the growth inhibition in experiment [1] was -1.95%; in experiment [2], -5.55%; in experiment [3], -8.7%; in experiment [4], -44.1%; in experiment [5], -4.5%; in experiment [6], 1.7%.
Take `COc1cc2c(c(OC)c1OC)-c1ccc(OC)c(=O)cc1C(NC(=O)c1ccc(N=[N+]=[N-])cc1)CC2` (stereo not given): the growth inhibition in experiment [1] was 51.4%; in experiment [2], 74.8% (active); in experiment [3] it was 8.5%; in experiment [4] it was -4.7%; in experiment [5] it was -4.6%; in experiment [6], 87.3% (active).
In the case of `CC(COCc1ccccc1)NCc1ccccc1` (stereo not given), the growth inhibition in experiment [1] was -7.35%; in experiment [2], -27.6%; in experiment [3], 9.3%; in experiment [4] it was -9.15%; in experiment [5], -3.35%; in experiment [6], 13.2%.
As to `O=CCCC1CCCCC1`, the growth inhibition in experiment [1] was 4.75%; in experiment [2], 1.5%; in experiment [3], -4.55%; in experiment [4] it was -17.4%; in experiment [5], 13.1%; in experiment [6] it was -5.7%.
In the case of `CC12CC3(Nc4ccccc4C3(C)O)OC1(C)c1ccccc1N2` (stereo not given), the growth inhibition in experiment [1] was 1.1%; in experiment [2], 9.35%; in experiment [3], 10.3%; in experiment [4] it was 1.25%; in experiment [5], -6.1%; in experiment [6], 17.5%.
As to `CCOC(=O)NN(C(=O)OCC)c1c(NC)n(C)c(=O)n(C)c1=O`, the growth inhibition is -23.4% in experiment [1]; 7.1% in experiment [2]; -7.7% in experiment [3]; -23.8% in experiment [4]; 11.1% in experiment [5]; 13.3% in experiment [6].
Turning to `N=C1N=Nc2nc(C(C(=O)c3cccc(O)c3)c3nc4n(c3O)C(=N)N=N4)c(O)n21` (stereo not given), the growth inhibition in experiment [1] was 18.8%; in experiment [2] it was 23.9%; in experiment [3], -8.9%; in experiment [4] it was 10.4%; in experiment [5] it was -2.75%; in experiment [6], 28.6%.
For the compound `CCOC(=O)C(NC(C)=O)(C(=O)OCC)C1CCCCC1=O` (stereo not given), the growth inhibition is -10.8% in experiment [1]; 2.65% in experiment [2]; -33.4% in experiment [3]; -3.4% in experiment [4]; -10.8% in experiment [5]; -20.5% in experiment [6].
